D3 antag: blocks the human D3 dopamine receptor; AID 652054; max response, negative = inhibition, %; D3R cells, DiscoveRx beta-arrestin luminescence, antagonist mode; active compounds read low; 2.5% of 360,000 active; P35462; in the data active = max response below about -50%; inconclusive = no clear call, values can overlap the other calls; also: % is scaled to controls: 0 for no effect and ±100 for the full control effect
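Cells plated overnight at 1500 cells/well, then exposed to library compounds with dopamine controls for 90 minutes at 37 degrees C. DiscoveRx reagent added for 30–60 minutes at room temperature; luminescence read, quantitative HTS format.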
IL1B secr inh: inflammasome signaling inhibition, IL-1 beta readout | THP-1 LPS/ATP IL-1B secretion, AlphaLISA, 16 h; active compounds read low | 4.7% of 360,000 active | AID 743279 | activity change, % at 57.5 µM; in the data active = activity change below about -50%; inconclusive = mostly about -30% to -49%; also: % is scaled to controls: 0 for no effect and ±100 for the full control effect
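THP-1 cells pretreated 1 hr with compounds (up to 57.5 uM final), then stimulated with LPS (250 ng/mL final) plus ATP (1.25 mM final); secreted IL-1B measured by AlphaLISA after 16 hr, decreased signal indicating inhibition.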
TDP1 cell CPT: growth inhibition of DT40 Tdp1-/-;hTDP1 cells with camptothecin (screen for TDP1 inhibitors); chicken DT40 Tdp1-/-;hTDP1 cells + 20 nM CPT, ATP luminescence, 48 h; 12% of 420,000 active; Potency, µM (highest dose often 46.2 µM), without a hit: top-dose activity change, negative = growth inhibition, most hits filed as inhibitors; also: potency is read from the fitted curve at half-maximal effect; % is scaled to controls: 0 for no effect and ±100 for the full control effect; nearly all actives have a fitted effect of over 55% in size
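Chicken DT40 Tdp1-/- cells complemented with human TDP1, 400 cells/well, exposed to compounds plus 20 nM camptothecin for at least 48 h at 37 C; viability read as ATP content by CellTiter-Glo luminescence.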
D3 ag: D3 dopamine receptor (human) agonism; max activation, %; P35462; AID 652048; D3R DiscoveRx beta-arrestin cells, luminescence, 90 min; 0.58% of 410,000 active; in the data active = max activation above about 30%; also: 0% is about no effect
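Agonist-mode cell screen: cells plated at 1500/well and incubated overnight at 37 °C, then exposed to library compounds for 90 min at 37 °C. Detection reagent was added for 30–60 min at room temperature, and luminescence was read.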
TDP1 cell noCPT: qHTS for Inhibitors of human tyrosyl-DNA phosphodiesterase 1 (TDP1): qHTS in cells in absence of CPT. 15% of 420,000 active. DT40 Tdp1-/- hTDP1 cells, no CPT, ATP luminescence, 48 h. Potency, µM (top dose mostly 46.2 µM), without a hit: at the highest dose activity change, negative = growth inhibition, usual class: inhibitors; also: potency is read from the fitted curve at half-maximal effect; % is scaled to controls: 0 for no effect and ±100 for the full control effect; nearly all actives have a fitted effect of over 55% in size
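DT40 Tdp1-/-;hTDP1 cells, no CPT (DMSO vehicle only), 400 cells/well; compounds pin-transferred; ≥48 hr, 37 °C; CellTiter-Glo 30 min RT dark, luminescence read.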
ClpP mod: qHTS Assay for Activators of ClpP; Potency, µM (titrated, usually from 57.5 µM), for inactives: top-dose activity change, negative = active; AID 651965, 2013; ATP-dependent Clp protease proteolytic subunit (Bacillus subtilis (strain 168)), P80244; 1.9% of 340,000 active; purified B. subtilis ClpP, FRET peptide cleavage, 20 min; active = well fitted falling curve with a large enough effect; inconclusive = small, poorly fitted or top-dose-only effect; inactive = no such curve, though single readings can be large or run the other way; also: potency is read from the fitted curve at half-maximal effect; the source files actives as falling curves though it sought activators and does not explain the sign; nearly all actives have a fitted effect of over 65% in size
Target sequence (P80244 whole entry, looked up): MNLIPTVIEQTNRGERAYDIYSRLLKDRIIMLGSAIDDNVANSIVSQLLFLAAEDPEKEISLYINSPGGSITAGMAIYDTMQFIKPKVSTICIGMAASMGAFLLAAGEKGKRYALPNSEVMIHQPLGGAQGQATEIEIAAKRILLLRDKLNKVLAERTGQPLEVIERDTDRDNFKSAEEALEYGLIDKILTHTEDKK
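ClpP 10 microg/mL final, pH 8 Tris/KCl buffer with BSA, glycerol, Tween-20; compound pinned in; FRET-FV substrate; RT 20 min; Ex320/Em430; ΔFRET vs ADEP 5.8 microM, DMSO, no enzyme.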
* = called active by the depositor; [ ] = dose if it differs, or a comment. Shown are actives, neighbours in structure and some others; about 21% of the full set was active somewhere. Unless noted, calls follow the shape of the dose curve; as a rule, active = well fitted inhibition curve with a large enough effect; inconclusive = small, poorly fitted or top-dose-only effect; inactive = flat fitted curve, though single readings scatter.

For COc1ccc(N2CC(NS(=O)(=O)c3ccc(F)cc3)CC2=O)cc1 (configuration not stated) the results were D3 antag 3.9, IL1B secr inh -2.5, TDP1 cell CPT -10.8%, D3 ag -7.2 and TDP1 cell noCPT -5.9%.
For COc1ccccc1CNS(=O)(=O)c1ccc(Br)s1 the results were D3 antag -4.8, IL1B secr inh 11.9, TDP1 cell CPT 4.5%, D3 ag -5.6, TDP1 cell noCPT 0.1% and ClpP mod -1.5%.
Screening Cn1ccnc1SCC(=O)c1ccc([N+](=O)[O-])cc1 returned D3 antag -17.0, IL1B secr inh -14.7, TDP1 cell CPT 18.4µM*, D3 ag -3.5 and TDP1 cell noCPT inconclusive.
COc1cc(CN2CCN(c3cccc(Cl)c3)CC2)cc(OC)c1OC was read as D3 antag -71.4*, IL1B secr inh 33.6, TDP1 cell CPT 7.31µM*, D3 ag -18.4, TDP1 cell noCPT 5.8µM* and ClpP mod -0.4%.
For COc1ccc(CN(C)C(=O)c2cccc(NS(=O)(=O)c3ccccc3)c2)c(OC)c1 the results were D3 antag 0.7, IL1B secr inh -15.4, TDP1 cell CPT -27.3%, D3 ag 4.4, TDP1 cell noCPT 0.4% and ClpP mod 0.1%.
Screening O=S(=O)(c1ccc(OCC(O)CN2CCC(Cc3ccccc3)CC2)cc1)N1CCOCC1 (configuration not stated) returned D3 antag -58.6*, IL1B secr inh -15.3, TDP1 cell CPT -23.5%, D3 ag -32.2, TDP1 cell noCPT -7.0% and ClpP mod -0.8%.
For O=C(Cn1cc(SCc2ccc(Cl)cc2)c2ccccc21)N1CCOCC1 the results were D3 antag -28.3, IL1B secr inh 0.0, TDP1 cell CPT inconclusive, D3 ag 2.1, TDP1 cell noCPT 20.6µM* and ClpP mod -0.4%.
For CCOc1ccc(NS(=O)(=O)c2ccc(C(=O)N(C)CC(=O)Nc3ccc(C)cc3)cc2)cc1 the results were D3 antag 0.0, IL1B secr inh inconclusive, TDP1 cell CPT inconclusive, D3 ag -9.1, TDP1 cell noCPT 16.4µM* and ClpP mod 0.9%.
For COc1ccc(-c2nc(CN3CCC(C(=O)NC4CCCC4)CC3)c(C)o2)cc1OC the results were D3 antag 2.7, IL1B secr inh 36.4, TDP1 cell CPT -5.2%, D3 ag 29.5, TDP1 cell noCPT 0.5% and ClpP mod -6.8%.
`CCCc1nc2cccnc2n1C1CCN(C(=O)Cn2nccc2C)CC1` gave TDP1 cell CPT 5.3%[9.04 µM] and TDP1 cell noCPT -19.2%.
`Cn1c(N)c(N2CCCCC2)c(=O)n(CC(=O)Nc2cccc(C#N)c2)c1=O` gave D3 antag 21.2, IL1B secr inh 16.4, TDP1 cell CPT 5.9%, D3 ag 1.4, TDP1 cell noCPT -2.0% and ClpP mod -0.2%.
`COc1ccc(-c2ccc3[nH]c4c(c3c2)CCN2C(=O)[C@@H]([C@H](C)O)[C@@H](N(C)C(=O)Nc3cc(Cl)cc(Cl)c3)C[C@@H]42)cc1` gave D3 antag -12.3, IL1B secr inh inconclusive, TDP1 cell CPT 23.1µM*, D3 ag -5.5, TDP1 cell noCPT 14.6µM* and ClpP mod 4.0%.
`CN1CCc2nc(SCC(=O)Nc3ccc(OC(F)(F)F)cc3)c(C#N)c(-c3cccs3)c2C1` gave D3 antag inconclusive, IL1B secr inh -24.9, TDP1 cell CPT 14.6µM*, D3 ag -9.5, TDP1 cell noCPT 23.1µM* and ClpP mod 1.8%.
COCCn1c(=O)[nH]c2cc(C(=O)N3CCN(c4cc(C)ccc4C)CC3)ccc2c1=O was read as D3 antag 9.5, IL1B secr inh 3.6, TDP1 cell CPT inconclusive, D3 ag 2.7 and TDP1 cell noCPT inconclusive.
Screening COc1ccccc1NC(=O)Cc1nnc(SCC(=O)NC2=NCCS2)n1C returned D3 antag 1.8, IL1B secr inh 22.7, TDP1 cell CPT 8.1%, D3 ag 0.5 and TDP1 cell noCPT -25.9%.
